Bioassay records (PubChem)
rCAG RNA binder: r(CAG) repeat RNA binding. AID 651821. TO-PRO-1 dye displacement fluorescence. inhibition, % at 3 µM. 370,000 compounds, 1.3% hits;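 active = inhibition above the plate cutoff, the mean of all test compounds on that plate plus 3 SD, cut at about 35% in these data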;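 note: 0% = DMSO alone and 100% = 100 µM mitoxantrone as full dye displacement; higher means more dye released from RNA so lower well fluorescence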
ABHD5-PLIN5 inh: ABHD5-PLIN5 protein interaction inhibition; Q00G26+Q8WTS1; Split G. princeps luciferase complementation, luminescence, 4 h; inhibition, % at 4 µM; 360,000 compounds, 0.78% hits; AID 602281;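 active = inhibition above the mean inhibition across every tested compound plus 3 SD, cut at about 22% in these data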;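 note: 0% = DMSO only wells and the 100% control is not disclosed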
Rtt109 HAT inh: C. albicans Rtt109 histone acetyltransferase inhibition | purified Rtt109/Vps75, ThioGlo CoA-SH fluorescence, 4 h | inhibition, % at 34.9 µM | Q5AAJ8 | 330,000 compounds, 0.16% hits;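 active = inhibition of at least 50% in every replicate; inconclusive = best replicate reaches 50% inhibition but some replicates fall short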
LANA-H2A inh: blocks KSHV LANA binding to histone H2A/H2B | AID 2629 | Q9QR71 | 320,000 compounds, 0.6% hits | cell-free LANA-H2A/H2B peptide, fluorescence polarization | inhibition, % (no concentration beside the values); in the data active = inhibition mostly above about 10%, no sharp cut-off; inactive = mostly below about 6.7%
PRMT1 FP inh: PRMT1 (human) inhibition, primary screen; Q99873; recombinant PRMT1, activity-based probe fluorescence polarization; inhibition, % at 2.79 µM; 370,000 compounds, 1.3% hits; AID 652257;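 active = inhibition above about 21% made by adding two undisclosed values, limit read from the data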
ALR inh: blocks human ALR sulfhydryl oxidase activity; inhibition, % (no concentration beside the values); 290,000 compounds, 3.8% hits; purified ALR, DTT oxidation, H2O2 HRP-luminol luminescence; P55789;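 active = mean replicate inhibition above about 79%, with every replicate also reaching it, limit read from the data; inconclusive = only one of the two criteria met; inactive = mean below limit and not every replicate reaching it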
Starred values were filed as active, the others as inactive; ? = inconclusive; . = not tested or not shown. Most compounds without a hit are left out; they make up all but 5.9% or so of the library.

SMILES | rCAG RNA binder | ABHD5-PLIN5 inh | Rtt109 HAT inh | LANA-H2A inh | PRMT1 FP inh | ALR inh
CN(C(=S)Nc1ccccc1)c1ccccc1 | -0.7 | -0.1 | -0.8 | -0.5 | -2.5 | -4.6
CCn1cc(C(=O)NCCCN2CCCC(C)C2)c(=O)c2cc(S(=O)(=O)N(C)C3CCCCC3)ccc21 (centres undefined) | -5.6 | 12.2 | 11.8 | -3.5 | 1.2 | -2.4
CC(C(=O)Nc1ccc(C(=O)O)c(O)c1)N1C(=O)/C(=C\c2ccco2)SC1=S (centres undefined) | . | -3.1 | 11.5 | 5.2 | . | 18.5
O=C(COC(=O)COc1ccccc1)NCc1ccco1 | 3.8 | 7.7 | 3.1 | 17.6* | 2.3 | 29.3
CC(=O)Nc1ccc(C(=O)OCCc2ccccc2)cc1 | -3.7 | 0.9 | 6.2 | 14.7* | -2.9 | -3.2
Cc1ccc(NC(=O)CCNC(=O)c2ccco2)cc1 | -1.5 | -2.2 | 24.9 | -0.5 | -1.4 | -25.1
Cn1c(SCC2CCCCC2)nnc1-c1ccco1 | -2.4 | . | . | . | 0.9 | .
COc1ccc(C(=O)N2CCN=C2SCc2cccnc2)c(OC)c1 | 0.6 | -11.6 | -16.7 | -1.0 | 5.1 | 99.7*
COCCCNC(=O)CNC(=S)N(Cc1ccc(F)cc1)C1CCCCC1 | -2.6 | -4.3 | 2.6 | 29.8* | -0.5 | -5.6
COP(=O)(OC)C(Nc1ccc(C)cc1)c1ccc([N+](=O)[O-])cc1 (centres undefined) | -4.6 | -4.3 | 4.3 | 5.0 | -0.7 | 83.2*
Cc1nc(NC(=O)c2ccco2)sc1-c1csc(Nc2ccc(Cl)cc2Cl)n1 | 48.4* | -15.6 | -2.3 | 3.1 | -0.1 | .
Cc1ccc(CN[C@@H]2CC[C@@]34CCCN3C(=O)CCC[C@H]4C2)o1 | . | . | . | . | 0.5 | .
O=C(NCc1ccccc1OC(F)(F)F)C1CCC(=O)N(CCCN2CCOCC2)C1 (centres undefined) | 1.4 | -7.7 | . | . | -1.7 | .
CC(C)(C)Nc1nc(Cl)nc(Nc2ccccc2)n1 | -2.3 | -2.3 | -1.6 | -9.1 | 6.8 | 98.1*
CC(/C=C/c1ccco1)=N/NC(=O)c1ccccc1Cl | 11.7 | 22.1* | -10.1 | 1.1 | 4.8 | 18.2
CCC(=O)NC(=S)Nc1c(C)cc(Br)cc1C | 2.3 | -2.9 | -9.7 | 3.1 | 0.4 | -1.8
COCCn1cnnc1SCC(=O)Nc1ccc(N2CCCCC2)cc1 | -1.5 | 4.5 | -2.5 | 18.9 | -1.8 | 95.4*
Nc1ccc(OC(=O)Nc2ccc(O)cc2)cc1 | -0.5 | -16.9 | 4.7 | 0.5 | 3.3 | 99.2*
O=C(N/N=C/c1ccc(O)cc1)NC12CC3CC(CC(C3)C1)C2 | 2.0 | -7.1 | -1.4 | 0.1 | 2.3 | 93.3*
O=C(CSC1=NS(=O)(=O)c2cc(F)ccc2N1)Nc1ccccc1 | 19.1 | 15.3 | 19.8 | . | -7.4 | .
CCOC(=O)CSc1cc(C)nc2ccc(OC)cc12 | -1.1 | 0.8 | -16.7 | 3.0 | 1.5 | 98.1*
O=C(NCC(c1ccccc1)c1ccccc1)[C@H](Cc1c[nH]c2ccccc12)NC1(C(=O)NC2CCCCC2)CCCC1 | . | . | . | . | 2.8 | .
Cc1cc(C)cc(NC(=O)CCCN2C(=O)C(c3ccccc3)Oc3cccnc32)c1 (centres undefined) | -1.5 | -3.7 | 6.1 | 13.6* | -1.5 | -1.0
COC(=O)[C@]12C[C@H](CC(=O)NCc3ccccc3)C(=O)N(Cc3ccco3)C1=C[C@H](C(C)(C)C)O[C@@H]2C | 0.6 | . | . | . | 4.8 | .
c1ccc(-n2cc(CN3CCCC(CN4CCCC4)C3)c(-c3ccc4c(c3)OCO4)n2)cc1 (centres undefined) | -1.8 | 3.5 | 3.0 | 21.2* | -4.5 | 7.1
SMILES | rCAG RNA binder | ABHD5-PLIN5 inh | Rtt109 HAT inh | LANA-H2A inh | PRMT1 FP inh | ALR inh
CC1=C2N=C(N)N(Cc3ccccc3)C(Cc3ccccc3)C2n2c(=O)n(-c3ccccc3)c(=O)n2C1 (centres undefined) | 15.3 | . | . | . | 1.8 | .
c1ccc2c(-c3csc(-c4ccncc4)n3)c[nH]c2c1 | 4.5 | -2.8 | -7.6 | -3.8 | -0.2 | 98.9*
CC(Cl)C(=O)NN=C(c1ccccc1)c1ccccc1 (centres undefined) | -4.0 | 4.6 | -8.3 | 0.7 | -4.2 | 5.6
CN(CC(=O)Nc1ccc(N2CCOCC2)cc1)CC(=O)Nc1ccc(N2CCOCC2)cc1 | -0.9 | 3.2 | 15.2 | 2.4 | 4.0 | 42.4
Cc1cc2c(c(=O)o1)[C@@]1(C(=O)N(C)c3ccccc31)C1=C(CC(C)(C)OC1=O)O2 | 0.6 | . | . | . | 2.2 | .
O=C(Oc1ccccc1)c1ccc(NC(=O)c2ccco2)cc1 | 6.2 | -3.8 | 0.6 | 0.3 | 24.4* | 55.9
CCOC(=O)CSc1nc2sc3c(c2c(=O)n1-c1ccccc1)CCN(C)C3 | -2.1 | 10.5 | -24.2 | -0.1 | 1.5 | 99.6*
COc1cc2c(c(OC)c1OC)[C@@]1(c3ccccc3)CCCC[C@H]1[C@@H]2NC(=O)C(F)(F)F | 0.8 | . | . | . | -11.3 | .
CCCC(=O)N(c1ccc2oc(C)c(C(C)=O)c2c1)S(=O)(=O)c1ccc(C(=O)O)cc1 | 11.9 | 3.2 | 1.0 | -2.6 | 0.7 | 3.9
Cc1csc(CCc2nc(C)cs2)n1 | 1.5 | 3.6 | -0.4 | 8.4* | -1.6 | -8.2
C=CCn1c(SCc2c(F)c(F)c(F)c(F)c2F)nc(O)cc1=O | 7.8 | -7.3 | 5.4 | -0.3 | -1.7 | 98.8*
C[C@@H]1O[C@@H](Oc2c(-c3ccc(O)c(O)c3)oc3cc(O)cc(O)c3c2=O)[C@H](O)[C@H](O)[C@H]1O | 3.9 | 0.5 | 15.9 | 0.9 | 10.4 | 98.8*
Cc1ccc(/C=C2\SC(N3CCCC3)=NC2=O)cc1 | 1.9 | . | . | -3.8 | 1.4 | .
CC1Cc2ccccc2N1C(=O)CSc1ncccn1 (centres undefined) | 0.2 | -2.5 | -2.2 | 30.1* | -0.9 | 26.2
Nc1ccccc1-c1ccccc1N | -5.8 | 0.6 | -5.1 | -3.3 | 2.8 | -2.2
CC(=O)c1ccc(Nc2nc(C(N)CCc3ccccc3)cs2)cc1 (centres undefined) | 12.3 | -0.8 | . | . | 2.7 | .
CN(C)CCn1c(=N)n(CC(O)c2ccc(Cl)c(Cl)c2)c2ccccc21 (centres undefined) | 6.3 | 22.8* | 2.0 | -0.6 | -2.2 | -3.4
COc1cccc(OC)c1C(=O)OCC(=O)NCCNC(=O)COC(=O)c1c(OC)cccc1OC | 2.0 | 0.8 | . | . | -2.2 | .
C/C=C/C=C\C(=O)Nc1cccc(C2=NOC3(C2)C[C@@H](C(N)=O)N(C(=O)c2cc([N+](=O)[O-])cc([N+](=O)[O-])c2C)C3)c1 (some centres undefined) | 20.1 | 9.6 | 2.9 | -5.8 | 24.5* | -7.6
COC(=O)c1ccccc1NC(=S)NC(=O)c1ccc(C)cc1 | -4.2 | 4.4 | 2.3 | -1.0 | 1.8 | 65.8
COc1ccc(OC)c(CC(=O)Nc2cc(S(=O)(=O)N3CCCCC3)ccc2C)c1 | 6.5 | 2.3 | 5.2 | 71.4* | 1.0 | -7.1
C[C@H](O)[C@@H]1CN2CCc3c([nH]c4cccc(-c5ccccc5)c34)[C@@H]2C[C@@H]1N(C)C(=O)C1CCCCC1 | 8.3 | . | . | . | -1.1 | .
CCN(CC)CCN1c2ccccc2Sc2ccc3ccccc3c21 | 0.1 | 8.4 | -0.4 | 3.6 | 4.7 | 97.9*
COCc1cc(N2CCN(C(=O)OC(C)(C)C)C[C@@H]2C)ccc1N1CCN(Cc2ccccc2)[C@@H](C)C1 | 1.1 | . | . | . | 1.8 | .
